The nature of experiment [1]: ATG_M_32_TRANS: Attagene TRANS-FACTORIAL HepG2 Assay for M32 Transcription Factor (Internal Marker) (AID 2282984; active means hit-call score of the fitted dose curve at least 0.9, where 1 is the maximum;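 further: transcript level of a background control reporter unit measured by RT-PCR and capillary electrophoresis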). To be noted: HepG2 Attagene TRANS M32 internal marker reporter. In a few lines:
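HepG2 cells transiently transfected with GAL4-UAS reporter units, dosed for 24 hours. Reporter mRNA quantified by RT-PCR, 6-FAM labelling, HpaI digestion and capillary electrophoresis; internal-marker signal fitted upward relative to DMSO.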

Experiment [2] concerns the target Nuclear receptor subfamily 4 group A member 2 (Homo sapiens) (UniProt P43354). Kind of experiment: ATG_NURR1_TRANS: Attagene TRANS-FACTORIAL HepG2 Assay for human Nuclear Receptor Related Protein 1 (NURR1) (AID 2282985; active means hit-call score of the fitted dose curve at least 0.9, where 1 is the maximum). To be noted: HepG2 Attagene TRANS reporter, mRNA readout. A digest of the protocol: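 HepG2 cells transiently transfected with NURR1-Gal4 chimera and GAL4-UAS reporter units; after 24 hr compound exposure, reporter mRNA quantified by RT-PCR and capillary electrophoresis; gain of signal fitted against DMSO.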

The target of experiment [3] is Transcriptional activator Myb (Homo sapiens) (UniProt P10242). In words: ATG_Myb_CIS: Attagene CIS-FACTORIAL HepG2 Assay for human Myeloblastosis (Myb) Proto-Oncogene Transcription Factor (AID 2282986). To be noted: HepG2 Attagene CIS-FACTORIAL Myb reporter transcription; actives raise or lower the signal. A digest of the protocol: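 In this HepG2 transient-transfection format, cis-regulated reporter mRNA is quantified 24 h post-dosing by RT-PCR with capillary electrophoresis, fitted bidirectionally to DMSO baseline.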

Experiment [4] addresses Nuclear respiratory factor 1 (Homo sapiens) (UniProt Q16656). In words: ATG_NRF1_CIS: Attagene CIS-FACTORIAL HepG2 Assay for human Nuclear Respiratory Factor 1 (NRF1) Orphan Gene (AID 2282987). To be noted: HepG2 NRF1 cis-element reporter, Attagene multiplex; actives raise or lower the signal. A digest of the protocol: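 Using DMSO as baseline, gain- or loss-of-signal was fitted for reporter mRNA levels in HepG2 cells transiently transfected with cis-regulated reporter units. Samples were taken 24 h after dosing and read by RT-PCR with capillary electrophoresis.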

The nature of experiment [5]: ATG_NFI_CIS: Attagene CIS-FACTORIAL HepG2 Assay for human Nuclear Factor I (NFI) (AID 2282989). Conditions: HepG2 cis-regulatory reporter, NFI response element transcription; actives raise or lower the signal. In a few lines:
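Transient MRTU transfection of HepG2 → 24 h chemical dosing → total RNA, oligo(dT) RT → PCR, 6-FAM primer extension, HpaI cut → capillary electrophoresis. Endpoint fitted bidirectionally relative to DMSO.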

Experiment [6] deals with Myc proto-oncogene protein (Homo sapiens) (UniProt P01106). In words: ATG_Myc_CIS: Attagene CIS-FACTORIAL HepG2 Assay for human Myelocytomatosis (Myc) Proto-Oncogene Transcription Factor (AID 2282990). Conditions: HepG2, Attagene cis-reporter transcription factor activity; actives raise or lower the signal. A digest of the protocol:
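Read-out: fluorescent reporter mRNA fragments resolved by capillary electrophoresis after RT-PCR. Human HepG2 liver cells carried transfected cis-element reporter units and were dosed for 24 h. Gain or loss of signal fitted relative to DMSO baseline.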

Experiment [7] can be described thus: ATG_M_06_TRANS: Attagene TRANS-FACTORIAL HepG2 Assay for M06 Transcription Factor (Internal Marker) (AID 2282983; active means hit-call score of the fitted dose curve at least 0.9, where 1 is the maximum;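 further: reporter transcript level by RT-PCR then capillary electrophoresis fluorescence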). To be noted: HepG2 Attagene TRANS M06 internal marker reporter. A digest of the protocol:
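Cells: HepG2, transient multi-reporter transfection. Exposure: 24 h. Detection: RT-PCR, 6-FAM labelling, HpaI digestion (2 h, 37 °C), capillary electrophoresis. Baseline: DMSO.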

Data on 28 compounds can be found in PubChem BioAssay (EPA / NIEHS).

Each structure is given as a SMILES string. Inconclusive results are not listed. The source made the active and inactive calls. How the source made its calls, unless noted: active means hit-call score of the fitted dose curve at least 0.9, where 1 is the maximum; inactive means score below 0.9.

Nuclear respiratory factor 1 (Homo sapiens), sequence (Q16656 whole entry, looked up): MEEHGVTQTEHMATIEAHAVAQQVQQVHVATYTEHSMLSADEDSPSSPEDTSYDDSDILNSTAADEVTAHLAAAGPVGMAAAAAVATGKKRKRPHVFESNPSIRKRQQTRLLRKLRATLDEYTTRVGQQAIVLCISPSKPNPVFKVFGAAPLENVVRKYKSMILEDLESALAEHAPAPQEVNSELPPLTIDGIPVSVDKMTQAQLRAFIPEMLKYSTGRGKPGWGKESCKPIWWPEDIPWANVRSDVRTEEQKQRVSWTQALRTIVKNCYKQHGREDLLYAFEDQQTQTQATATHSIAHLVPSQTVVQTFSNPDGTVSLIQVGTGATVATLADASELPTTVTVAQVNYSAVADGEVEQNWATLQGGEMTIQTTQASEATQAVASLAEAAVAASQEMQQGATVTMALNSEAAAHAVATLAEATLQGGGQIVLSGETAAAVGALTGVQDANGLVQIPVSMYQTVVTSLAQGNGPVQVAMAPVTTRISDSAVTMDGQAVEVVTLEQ
Transcriptional activator Myb (Homo sapiens), sequence (P10242 whole entry, looked up): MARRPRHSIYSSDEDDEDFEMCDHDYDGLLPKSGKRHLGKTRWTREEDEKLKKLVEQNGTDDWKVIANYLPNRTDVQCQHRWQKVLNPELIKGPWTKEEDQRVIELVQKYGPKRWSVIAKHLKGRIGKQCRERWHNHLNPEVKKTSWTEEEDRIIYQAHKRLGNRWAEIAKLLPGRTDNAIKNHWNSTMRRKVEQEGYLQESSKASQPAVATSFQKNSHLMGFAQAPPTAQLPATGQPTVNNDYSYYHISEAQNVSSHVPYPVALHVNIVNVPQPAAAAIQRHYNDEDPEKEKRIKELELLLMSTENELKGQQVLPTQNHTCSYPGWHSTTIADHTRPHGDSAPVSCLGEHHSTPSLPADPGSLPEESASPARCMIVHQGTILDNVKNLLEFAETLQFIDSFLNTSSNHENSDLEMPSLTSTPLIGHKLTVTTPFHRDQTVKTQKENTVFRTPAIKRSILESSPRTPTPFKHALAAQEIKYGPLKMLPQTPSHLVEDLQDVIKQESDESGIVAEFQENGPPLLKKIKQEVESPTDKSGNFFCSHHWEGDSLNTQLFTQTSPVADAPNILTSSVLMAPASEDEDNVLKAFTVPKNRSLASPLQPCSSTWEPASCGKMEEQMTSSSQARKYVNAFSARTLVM
Myc proto-oncogene protein (Homo sapiens), sequence (P01106 whole entry, looked up, the tested form may be a part): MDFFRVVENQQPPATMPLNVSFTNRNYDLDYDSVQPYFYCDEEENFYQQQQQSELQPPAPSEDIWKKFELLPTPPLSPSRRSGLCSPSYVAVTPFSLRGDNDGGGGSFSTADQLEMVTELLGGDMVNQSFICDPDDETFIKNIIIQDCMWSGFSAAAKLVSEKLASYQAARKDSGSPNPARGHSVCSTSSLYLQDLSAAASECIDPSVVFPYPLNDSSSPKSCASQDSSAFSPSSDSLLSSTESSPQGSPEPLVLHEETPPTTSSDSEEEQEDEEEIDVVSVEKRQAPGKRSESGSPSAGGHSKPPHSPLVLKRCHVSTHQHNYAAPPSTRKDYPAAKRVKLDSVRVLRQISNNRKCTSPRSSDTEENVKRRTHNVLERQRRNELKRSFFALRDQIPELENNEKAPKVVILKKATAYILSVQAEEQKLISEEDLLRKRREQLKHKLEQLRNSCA
Nuclear receptor subfamily 4 group A member 2 (Homo sapiens), sequence (P43354 whole entry, looked up, the tested form may be a part): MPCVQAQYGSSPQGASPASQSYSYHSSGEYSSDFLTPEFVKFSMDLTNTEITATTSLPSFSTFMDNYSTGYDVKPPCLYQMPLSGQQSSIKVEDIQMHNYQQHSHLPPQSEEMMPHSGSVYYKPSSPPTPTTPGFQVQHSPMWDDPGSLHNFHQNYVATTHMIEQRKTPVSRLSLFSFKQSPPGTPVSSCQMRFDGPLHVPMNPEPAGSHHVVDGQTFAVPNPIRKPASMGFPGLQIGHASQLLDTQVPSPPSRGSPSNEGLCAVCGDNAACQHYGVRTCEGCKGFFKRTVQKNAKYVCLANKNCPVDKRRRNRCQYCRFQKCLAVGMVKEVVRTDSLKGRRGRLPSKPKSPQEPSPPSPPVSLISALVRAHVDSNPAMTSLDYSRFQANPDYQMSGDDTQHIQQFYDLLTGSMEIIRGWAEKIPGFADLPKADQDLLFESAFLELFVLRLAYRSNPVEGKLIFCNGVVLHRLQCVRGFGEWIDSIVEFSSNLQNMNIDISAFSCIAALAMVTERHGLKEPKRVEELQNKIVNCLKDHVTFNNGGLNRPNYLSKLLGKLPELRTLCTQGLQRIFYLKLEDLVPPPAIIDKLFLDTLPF

In the case of `BrCC(Br)c1ccccc1` (stereo unspecified), the compound was classed as inactive in experiment [1], in experiment [2], in experiment [3], in experiment [4], in experiment [5] and in experiment [6].

For the compound `O=S(=O)(Oc1ccc(Cl)cc1)c1ccc(Cl)cc1`, the result in experiment [2], in experiment [3], in experiment [4], in experiment [5] and in experiment [6] was inactive.

In the case of `BrCc1ccc(Br)cc1`, the compound was called inactive in experiment [7], in experiment [2], in experiment [3], in experiment [4], in experiment [5] and in experiment [6].

For `CN(N=O)c1ccc([N+](=O)[O-])cc1`, the outcome in experiment [7], in experiment [1], in experiment [2], in experiment [3], in experiment [4] and in experiment [5] was inactive. The compound was called inactive in experiment [6].

Regarding `Cc1cccc(OP(=O)(Oc2cccc(C)c2)Oc2cccc(C)c2)c1`, the compound was classed as inactive in experiment [1], in experiment [2], in experiment [3], in experiment [5] and in experiment [6].

The AC50 is the concentration at which the activity in the assay is half-maximal. In the case of `N#CCCC(Br)(C#N)CBr` (stereo unspecified), the result in experiment [1], in experiment [2], in experiment [3], in experiment [4] and in experiment [6] was inactive. Moreover, the AC50 in experiment [5] is 54.3 µM (active).

Consider `Nc1ncn[nH]1`, for which the call in experiment [3], in experiment [4], in experiment [5] and in experiment [6] was inactive.

As to `CCCSP(=S)(OCC)Oc1ccc(Cl)cc1Cl` (stereo unspecified), the call in experiment [7], in experiment [1], in experiment [2], in experiment [3], in experiment [4] and in experiment [5] was inactive. For the same compound, the outcome in experiment [6] was inactive.

On to `O=S1OC[C@@H]2[C@H](CO1)[C@]1(Cl)C(Cl)=C(Cl)[C@@]2(Cl)C1(Cl)Cl` (stereo partly specified), for which the compound was called inactive in experiment [7], in experiment [3], in experiment [4], in experiment [5] and in experiment [6].

As to `O=C(O)c1cc(I)cc(I)c1I`, the compound was called inactive in experiment [1], in experiment [3], in experiment [5] and in experiment [6].

For `C=CC(Cl)CCl` (stereo unspecified), the call in experiment [2], in experiment [3], in experiment [4], in experiment [5] and in experiment [6] was inactive.

As to `c1ccc2sc(SNC3CCCCC3)nc2c1`, the result in experiment [1], in experiment [2], in experiment [3], in experiment [4] and in experiment [5] was inactive. Moreover, the AC50 in experiment [6] was 148 µM (active).

In the case of `Clc1cccc(Cl)c1`, the outcome in experiment [3], in experiment [4], in experiment [5] and in experiment [6] was inactive.

Turning to `O=C(NC(=O)c1c(F)cccc1F)Nc1cc(Cl)c(Oc2ncc(C(F)(F)F)cc2Cl)c(Cl)c1`, the outcome in experiment [7], in experiment [2], in experiment [3], in experiment [4], in experiment [5] and in experiment [6] was inactive.

As for `OC[C@@H](O)[C@H]1O[C@@H]2O[C@H](C(Cl)(Cl)Cl)O[C@@H]2[C@H]1O`, the compound was classed as inactive in experiment [7], in experiment [1], in experiment [2], in experiment [3], in experiment [4] and in experiment [5]. Also, the call in experiment [6] was inactive.

Take `CCCCCCCCCCCCCCC(Br)C(=O)O` (stereo unspecified): the compound was called inactive in experiment [1], in experiment [5] and in experiment [6]. The AC50 in experiment [2] was 26.4 µM (active); in experiment [3] it was 163 µM (active).

Regarding `c1ccc2c(c1)Oc1ccccc1O2`, the call in experiment [3], in experiment [4], in experiment [5] and in experiment [6] was inactive.

As for `CC(c1ccccc1)(c1ccc(O)cc1)c1ccc(O)cc1`, the compound was classed as inactive in experiment [1], in experiment [3], in experiment [4], in experiment [5] and in experiment [6]. Further, the AC50 in experiment [2] was 18.2 µM (active).

With `ClCc1ccccc1Cl`, the compound was classed as inactive in experiment [1], in experiment [2], in experiment [3], in experiment [4], in experiment [5] and in experiment [6].

As for `O=S(=O)(c1ccc(Cl)cc1)c1cc(Cl)c(Cl)cc1Cl`, the outcome in experiment [2], in experiment [3], in experiment [4], in experiment [5] and in experiment [6] was inactive.

Turning to `O=C(O)C1(c2ccc3c(c2)OC[C@H](Cc2ccc(-c4ccccc4)cc2)[C@H]3O)CCCC1`, the compound was called inactive in experiment [7], in experiment [1], in experiment [2], in experiment [3], in experiment [4] and in experiment [5]. Further, the compound was called inactive in experiment [6].

With `CCOP(=S)(OCC)O/N=C(\C#N)c1ccccc1`, the compound was called inactive in experiment [7], in experiment [3], in experiment [4], in experiment [5] and in experiment [6].

Consider `Oc1cccc(-c2ccccc2)c1`, for which the outcome in experiment [7], in experiment [2], in experiment [3], in experiment [4] and in experiment [6] was inactive. Also, in experiment [5], the AC50 is 139 µM (active).

Take `CCOP(=O)(OCC)OC(=CCl)c1ccc(Cl)cc1Cl`: the call in experiment [1], in experiment [3], in experiment [4], in experiment [5] and in experiment [6] was inactive. In addition, the AC50 in experiment [2] was 100 µM (active).

Consider `Cc1cc(C(F)(C(F)(F)F)C(F)(F)F)ccc1NC(=O)c1cccc(I)c1C(=O)NC(C)(C)CS(C)(=O)=O`, for which the compound was called inactive in experiment [3], in experiment [4], in experiment [5] and in experiment [6].

In the case of `CCCCCCCCCCCCOS(=O)(=O)O`, the compound was called inactive in experiment [1], in experiment [2], in experiment [3], in experiment [4], in experiment [5] and in experiment [6].

As to `CCCCCCCCCCCCc1cccc(S(=O)(=O)O)c1`, the result in experiment [7], in experiment [2], in experiment [3], in experiment [4], in experiment [5] and in experiment [6] was inactive.

Turning to `ClCCCCl`, the outcome in experiment [7], in experiment [1], in experiment [2], in experiment [3], in experiment [4] and in experiment [5] was inactive. Moreover, the call in experiment [6] was inactive.
